# From PubChem BioAssay (NCI)
# “And” between values parts separate entries of the source, which are not always exact repeats. Equal entries are not always repeated. The panel holds about 83,000 compounds, 20% with a hit somewhere; the sample as a whole holds those more often.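 Single-concentration screen, 48 h exposure, 96-well plates. Endpoint: percent growth. Below 10 = active.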 The source made the active and inactive calls.
# Assays:
# Assay in all cases: NCI-60 one-dose screen, 48 h (100 = growth as untreated, 0 = no growth, -100 = all killed)
# [1] = test system: HCT-15 colon
# [2] = test system: HT29 colon
# [3] = test system: SNB-75 CNS
# [4] = test system: SNB-19 CNS
# [5] = test system: U251 CNS
# [6] = test system: PC-3 prostate
# [7] = test system: SK-MEL-5 melanoma
# [8] = test system: UACC-62 melanoma
# [9] = test system: LOX IMVI melanoma
# [10] = test system: SK-MEL-28 melanoma
smiles,measurement,setting,value
CCC(=O)Oc1ccc(/C=N/NC(N)=S)nc1,growth,[1]; 10 µM,65% (inactive)
same,growth,[2]; 10 µM,60.8% (inactive)
same,growth,[3]; 10 µM,41% (inactive)
same,growth,[4]; 10 µM,72.7% (inactive)
same,growth,[5]; 10 µM,27.3% (inactive)
same,growth,[6]; 10 µM,54.1% (inactive)
same,growth,[7]; 10 µM,31% (inactive)
same,growth,[8]; 10 µM,7.95% (active)
same,growth,[9]; 10 µM,18.1% (inactive)
same,growth,[10]; 10 µM,79% (inactive)
O=S(=O)(c1cc(Cl)ccc1O)c1cc(Cl)ccc1O,growth,[1]; 10 µM,94.2% (inactive)
same,growth,[2]; 10 µM,105% (inactive)
same,growth,[3]; 10 µM,77.1% (inactive)
same,growth,[4]; 10 µM,91.8% (inactive)
same,growth,[5]; 10 µM,76.7% (inactive)
same,growth,[6]; 10 µM,80.6% (inactive)
same,growth,[7]; 10 µM,53.5% (inactive)
same,growth,[8]; 10 µM,31.1% (inactive)
same,growth,[9]; 10 µM,93.5% (inactive)
same,growth,[10]; 10 µM,87.5% (inactive)
Nc1nc(N)c2cc(Sc3ccc4ccccc4c3)ccc2n1,growth,[1]; 10 µM,22.6% (inactive)
same,growth,[2]; 10 µM,9.75% (active)
same,growth,[3]; 10 µM,53.5% (inactive)
same,growth,[4]; 10 µM,35.7% (inactive)
same,growth,[5]; 10 µM,27.4% (inactive)
same,growth,[6]; 10 µM,35.6% (inactive)
same,growth,[7]; 10 µM,23.4% (inactive)
same,growth,[8]; 10 µM,27.3% (inactive)
same,growth,[9]; 10 µM,21% (inactive)
same,growth,[10]; 10 µM,61.7% (inactive)
CN(C)c1ccc(/C=C/c2ccnc3ccccc23)cc1N,growth,[1]; 10 µM,59.5% (inactive)
same,growth,[2]; 10 µM,58.5% (inactive)
same,growth,[3]; 10 µM,85.8% (inactive)
same,growth,[4]; 10 µM,80.2% (inactive)
same,growth,[5]; 10 µM,66.7% (inactive)
same,growth,[6]; 10 µM,60.4% (inactive)
same,growth,[7]; 10 µM,13.6% (inactive)
same,growth,[8]; 10 µM,63.3% (inactive)
same,growth,[9]; 10 µM,71.4% (inactive)
same,growth,[10]; 10 µM,83.8% (inactive)
CC(=O)O[C@H]1C(=O)[C@@]2(C)[C@H]([C@H](OC(=O)c3ccccc3)[C@]3(O)C[C@H](OC(=O)[C@H](O)[C@@H](NC(=O)c4ccccc4)c4ccccc4)C(C)=C1C3(C)C)[C@]1(OC(C)=O)CO[C@@H]1C[C@@H]2O,growth,[1]; 0.01 µM,87.3% (inactive)
same,growth,[1]; 2.5 µM,13.2% (inactive)
same,growth,[1]; 5 µM,12.4% (inactive)
same,growth,[1]; 10 µM,-26.2% (active) and 11.5% (inactive)
same,growth,[2]; 0.01 µM,3.27% (active)
same,growth,[2]; 2.5 µM,-29.4% (active)
same,growth,[2]; 5 µM,-21.4% (active)
same,growth,[2]; 10 µM,-21.5% (active) and -18.2% (active)
same,growth,[3]; 0.01 µM,-1.17% (active)
same,growth,[3]; 2.5 µM,-28% (active)
same,growth,[3]; 5 µM,-16.7% (active)
same,growth,[3]; 10 µM,-38.5% (active) and -19.3% (active)
same,growth,[4]; 0.01 µM,30% (inactive)
same,growth,[4]; 2.5 µM,25.9% (inactive)
same,growth,[4]; 5 µM,30.1% (inactive)
same,growth,[4]; 10 µM,31.4% (inactive) and 35.6% (inactive)
same,growth,[5]; 0.01 µM,27.9% (inactive)
same,growth,[5]; 2.5 µM,12.3% (inactive)
same,growth,[5]; 5 µM,13.9% (inactive)
same,growth,[5]; 10 µM,10.6% (inactive) and 15.9% (inactive)
same,growth,[6]; 0.01 µM,25% (inactive)
same,growth,[6]; 2.5 µM,26.2% (inactive)
same,growth,[6]; 5 µM,34.7% (inactive)
same,growth,[6]; 10 µM,-45.5% (active) and 37.3% (inactive)
same,growth,[7]; 0.01 µM,18% (inactive)
same,growth,[7]; 2.5 µM,4.29% (active)
same,growth,[7]; 5 µM,17.5% (inactive)
same,growth,[7]; 10 µM,34.6% (inactive) and 13% (inactive)
same,growth,[8]; 0.01 µM,24.9% (inactive)
same,growth,[8]; 2.5 µM,34.2% (inactive)
same,growth,[8]; 5 µM,40.3% (inactive)
same,growth,[8]; 10 µM,41.8% (inactive) and 42.9% (inactive)
same,growth,[9]; 0.01 µM,35.4% (inactive)
same,growth,[9]; 2.5 µM,9.12% (active)
same,growth,[9]; 5 µM,42.1% (inactive)
same,growth,[9]; 10 µM,35.1% (inactive) and 42.3% (inactive)
same,growth,[10]; 2.5 µM,71.3% (inactive)
same,growth,[10]; 5 µM,76.6% (inactive)
same,growth,[10]; 10 µM,75.7% (inactive)
CC1CCC2(C(=O)O)CCC3(C)C(=CCC4C5(C)CC(O)C(O)C(C)(CO)C5C(O)CC43C)C2C1C (configuration not stated),growth,[1]; 10 µM,112% (inactive)
same,growth,[2]; 10 µM,110% (inactive)
same,growth,[3]; 10 µM,91.8% (inactive)
same,growth,[4]; 10 µM,98.7% (inactive)
same,growth,[5]; 10 µM,103% (inactive)
same,growth,[6]; 10 µM,97.5% (inactive)
same,growth,[7]; 10 µM,4.98% (active)
same,growth,[8]; 10 µM,104% (inactive)
same,growth,[9]; 10 µM,107% (inactive)
O=C(O)c1ccccc1.[Ag],growth,[1]; 10 µM,110% (inactive)
same,growth,[2]; 10 µM,97.9% (inactive)
same,growth,[3]; 10 µM,110% (inactive)
same,growth,[4]; 10 µM,105% (inactive)
same,growth,[5]; 10 µM,97% (inactive)
same,growth,[6]; 10 µM,86.8% (inactive)
same,growth,[7]; 10 µM,28.5% (inactive)
same,growth,[8]; 10 µM,105% (inactive)
same,growth,[9]; 10 µM,17% (inactive)
same,growth,[10]; 10 µM,106% (inactive)
O=c1[nH]cc(/C=N\Nc2ccccc2)c(=O)[nH]1,growth,[1]; 10 µM,41.1% (inactive)
same,growth,[2]; 10 µM,58.8% (inactive)
same,growth,[3]; 10 µM,102% (inactive)
same,growth,[4]; 10 µM,103% (inactive)
same,growth,[5]; 10 µM,69.6% (inactive)
same,growth,[6]; 10 µM,52.1% (inactive)
same,growth,[7]; 10 µM,57.8% (inactive)
same,growth,[8]; 10 µM,7.82% (active)
same,growth,[9]; 10 µM,45.8% (inactive)
same,growth,[10]; 10 µM,81.5% (inactive)
CCOC(=O)[C@]1(Br)CC[C@@]1(Br)C(=O)OCC,growth,[1]; 10 µM,89.2% (inactive)
same,growth,[2]; 10 µM,83.1% (inactive)
same,growth,[3]; 10 µM,92.4% (inactive)
same,growth,[4]; 10 µM,106% (inactive)
same,growth,[5]; 10 µM,98.3% (inactive)
same,growth,[6]; 10 µM,97.3% (inactive)
same,growth,[7]; 10 µM,103% (inactive)
same,growth,[8]; 10 µM,77.9% (inactive)
same,growth,[9]; 10 µM,82.5% (inactive)
same,growth,[10]; 10 µM,110% (inactive)
COc1ccc2c(c1)[nH]c1c(/C=C/c3ccccc3)nccc12,growth,[1]; 10 µM,43.9% (inactive)
same,growth,[2]; 10 µM,21.6% (inactive)
same,growth,[3]; 10 µM,35.7% (inactive)
same,growth,[4]; 10 µM,76.5% (inactive)
same,growth,[5]; 10 µM,70.4% (inactive)
same,growth,[6]; 10 µM,42.5% (inactive)
same,growth,[7]; 10 µM,72.8% (inactive)
same,growth,[8]; 10 µM,78.9% (inactive)
same,growth,[9]; 10 µM,63.4% (inactive)
O=[N+]([O-])c1cc(S(=O)(=O)Nc2ccccc2)ccc1Cl,growth,[1]; 10 µM,96.5% (inactive)
same,growth,[2]; 10 µM,101% (inactive)
same,growth,[3]; 10 µM,69.3% (inactive)
same,growth,[4]; 10 µM,95.5% (inactive)
same,growth,[5]; 10 µM,100% (inactive)
same,growth,[6]; 10 µM,94.3% (inactive)
same,growth,[7]; 10 µM,92.8% (inactive)
same,growth,[8]; 10 µM,84.7% (inactive)
same,growth,[9]; 10 µM,77.6% (inactive)
same,growth,[10]; 10 µM,102% (inactive)
